Each structure is given as a SMILES string. Screen size: about 210,000 compounds; about 5,900 (2.8%) were called active. Where a call stands in place of a potency, no number is given. Inconclusive results (about 5%) are left out. The call rests on the fitted dose curve; in most records, active means well fitted activation curve with a large enough effect; inconclusive means small, poorly fitted or top-dose-only effect; inactive means no such curve, though single readings can be large or run the other way. The sample as a whole holds a higher share of actives than the screen did.
Potency means the concentration at half of the fitted maximal effect.

This assay in a line: qHTS Assay for Enhancers of SMN2 Splice Variant Expression. Further: nearly all actives have a fitted effect of over 55% in size. The note with it: HEK293 SMN2-luciferase splicing reporter, luminescence, 30-36 h; series mostly up to 46.1 µM. The gist of the method:
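HEK293 cells carry an SMN2 […]–luciferase reporter in which exon 7 inclusion puts luciferase in frame. Cells were plated 10-12 h before compound addition, then incubated 30-36 h at 37C. ONE-Glo luminescence was read; sodium butyrate at 4.5 mM final served as control.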
Take `CCN(CC)CCNC(=O)Cn1ncc2c3ccccc3n(Cc3ccccc3C)c2c1=O`: the Potency entry is “inactive”.

As to `COc1ccc(C(=O)Nc2cccnc2)cc1C(=O)Nc1cccnc1`, the Potency result was “inactive”. Next, `COc1c(Cl)cc(C(=O)Nc2ccc(Cl)cn2)cc1Cl`: “inactive”. To `O=[N+]([O-])c1ccccc1NCc1ccccc1Cl` belongs “inactive”; to `CCn1c(SCC(=O)Nc2nccs2)nnc1-c1ccncc1`, “inactive”. To `CC1=C(C(N)=O)C(c2ccc3c(c2)OCO3)n2nc(-c3cccc(C)c3)nc2N1` (stereo not drawn) belongs “inactive”; to `Cc1ccnc(NC(=O)c2ccc(NC(=O)c3ccco3)cc2)c1`, 10 µM (active). For the compound `O=C(OCc1ccc(Br)cc1)c1cccc(-c2nnc(-c3ccccc3)o2)c1`, the Potency was 2.24 µM (active).

Take `CCOC(=O)c1nn(-c2cccc(C)c2)cc1C(=O)c1ccccc1`: the Potency is 10 µM (active). To `CCOC(=O)C1=C(c2ccccc2)Nc2ncnn2C1c1ccc(Cl)cc1` (stereo not drawn) belongs “inactive”. Next, `CCc1nn(CC(=O)N2CCN(c3cc(C)ccc3C)CC2)c(=O)c2cc3occc3n12`: “inactive”; `O=C(Nc1nnc(Cc2ccccc2)s1)c1cnccn1`: “inactive”. To `Cc1ccc(-c2csc(NNC(=O)c3ccccc3)n2)cc1` belongs “inactive”. As for `O=C(Nc1ccccc1)c1ccc2nsnc2c1`, the Potency result is “inactive”. As for `CCCC(=O)Nc1ccc2oc(-c3ccc(O)c(Br)c3)nc2c1`, the Potency was 11.2 µM (active). To `COc1ccc(OCc2cccc(C(=O)N3CCCC3)c2)cc1` belongs 2.51 µM (active); to `COc1ccccc1NC(=O)CSc1oc(-c2ccco2)nc1S(=O)(=O)c1ccc(Br)cc1`, “inactive”. Next, `CCOC(=O)C(Cc1ccccc1)NC(=O)CCc1c(C)nc2c(c(C)nn2-c2ccc(C)c(C)c2)c1C` (stereo not drawn): “inactive”; `COc1ccccc1CNC(=O)c1cc(=O)c2ccccc2o1`: “inactive”; `Cc1oc2ccc(O)c(CN3CCCCC3)c2c1C(=O)Nc1cccc(C(F)(F)F)c1`: “inactive”. For the compound `CC1=C(C(=O)Nc2ccccc2)C(c2ccc(C)cc2)n2nc(SCc3ccccc3C)nc2N1` (stereo not drawn), the Potency result was “inactive”. With `Cc1n[nH]c(=S)n1/N=C/c1ccc(Br)o1`, the Potency entry is “inactive”. Next, `COc1ccc(CCNC(=O)Cn2c(=O)n(-c3ccccc3)c(=O)c3c(C)c(C)sc32)cc1OC`: “inactive”. In the case of `CCCn1c(NCc2ccc(N(CC)CC)cc2)nc2ccccc21`, the Potency result was “inactive”. Next, `CCn1c(=O)cc(OCC(=O)Nc2cc(Cl)c(OC)cc2OC)c2ccccc21`: “inactive”; `C/C(=N\NC(=O)c1nc(C)cc(C)n1)c1ccccc1`: 11.2 µM (active). Next, `COc1ccccc1C(=O)Nc1c(C(=O)N(C)Cc2ccccc2)sc2nc(C)c(Cl)c(C)c12`: “inactive”; `CCOC(=O)N1CCc2c(sc3c2c(=O)n(-c2ccc(CC)cc2)c(=O)n3C)C1`: “inactive”. To `CCCCCc1ccc(-c2ccc(C(=O)O)cc2)nc1` belongs 3.98 µM (active).

On to `Cc1cccc(-n2c(C)cc(/C=N/NC(N)=S)c2C)c1`, for which the Potency result was “inactive”. Turning to `OC(COc1ccc2ccccc2c1)Cn1cncn1` (stereo not drawn), the Potency result was “inactive”. To `CCSc1nnc(NC(=O)c2ccc(C)cc2)s1` belongs 14.1 µM (active); to `CS(=O)(=O)c1ccc2c(c1)SC1=NC(=O)/C(=C/c3ccco3)C(=N)N12`, “inactive”. To `COc1ccccc1NC(=O)c1sc2nc(C)c(C(=O)Nc3ccc(Cl)cc3)c(-c3ccc(Br)cc3)c2c1N` belongs “inactive”. To `CCCCn1c(CNC(=O)C23CC4CC(CC(C4)C2)C3)nnc1SCC(=O)Nc1ccc(C)cc1` belongs “inactive”; to `CCOC(=O)c1cc2c(=O)n3ccccc3nc2n(CCCOC)c1=NC(=O)C(C)(C)Oc1ccc(Cl)cc1`, “inactive”; to `CCOc1ccc(-c2cc(C)n3nc(C(=O)Nc4ccc(C)c(C)c4)cc3n2)cc1`, “inactive”. As to `Cn1c(=O)cc(OCC(=O)N2CCN(c3ccccc3)CC2)c2ccccc21`, the Potency result was “inactive”.

`CCc1ccccc1NC(=O)c1cc(-c2ccc3c(c2)OCO3)on1`: the Potency result is “inactive”. `Fc1cc(F)c2nc(Nc3nc4c(F)cccc4s3)sc2c1`: the Potency entry is “inactive”. To `COc1cc(OC)cc(-c2nc3nc(C)c(CCC(=O)Nc4ccccc4)c(C)n3n2)c1` belongs “inactive”; to `O=C(Nc1ccc2c(c1)OCCO2)c1cnccn1`, 12.6 µM (active). To `Cc1ccc(-c2nc3ccccc3[nH]2)cc1NC(=O)c1sc2ccccc2c1Cl` belongs “inactive”. Next, `Cc1cccc(NC(=O)c2nnn(CC(=O)Nc3ccc(C(C)C)cc3)c2N)c1C`: “inactive”; `Nc1ccc(S(=O)(=O)Nc2nccc(/C=C/c3ccc(Br)s3)n2)cc1`: “inactive”.

As to `Cc1csc(NC(=O)Nc2ccccc2[N+](=O)[O-])n1`, the Potency is 5.62 µM (active). Take `CC(C)c1ccc(C2CC(=O)N3CN(C4CCCCC4)CSC3=C2C#N)cc1` (stereo not drawn): the Potency result is “inactive”. Next, `CCOc1ccc(S(=O)(=O)c2cn(Cc3ccc(OC)cc3)c3ccc(F)cc3c2=O)cc1`: “inactive”.

Take `Cc1ccc(Cl)cc1N(C)C(=O)Cn1nc(Cc2cccnc2)c2ccccc2c1=O`: the Potency entry was “inactive”.

As for `S=C(Nc1ccc(Br)cc1Cl)NC1CCN(Cc2ccccc2)CC1`, the Potency result is “inactive”. To `Cc1ccc(Cl)cc1N1CCN(C(=O)CN2C(=O)COc3ccc(S(=O)(=O)N4CCOCC4)cc32)CC1` belongs “inactive”. To `Nc1nonc1C(=O)NCCc1ccccc1` belongs “inactive”; to `COC(=O)c1ccc(CN2CCC(CO)(Cc3ccc(OC)cc3)CC2)cc1`, “inactive”. As to `COc1cccc(-c2nc(CS(=O)(=O)CC(=O)NCCc3ccc(OC)c(OC)c3)c(C)o2)c1`, the Potency result is “inactive”.

Consider `CCOC(=O)c1cc2c(=O)n3ccccc3nc2n(CC2CCCO2)c1=NC(=O)c1ccccc1Br` (stereo not drawn), for which the Potency entry was “inactive”. `CCOCCCNC(=O)c1c(NC(=O)Cc2coc3c(C)c(C)ccc23)sc2c1CCC2`: the Potency entry is “inactive”.

In the case of `CCNC(=O)N1CCNC(=O)C1CC(=O)Nc1ccc(C(=O)OCC)cc1` (stereo not drawn), the Potency result was “inactive”.

Take `C=Cc1ccc(Cn2c(C(=O)OC)cc3sc(C)cc32)cc1`: the Potency entry was “inactive”.

As to `Cc1cc(-c2ccccc2)n2nc(C)c(-c3ccccc3)c2n1`, the Potency result was “inactive”. To `CCOc1ccc(-c2nnc(-c3ccco3)o2)cc1` belongs 1.12 µM (active). For the compound `O=C(O)Cc1ccc(NC(=O)c2cccs2)cc1`, the Potency result was “inactive”. Next, `O=c1c(-c2ccccc2)coc2cc(O)ccc12`: 22.4 µM (active). Take `CS(=O)(=O)c1sc2nc(-c3ccccc3)cc(-c3ccccc3)c2c1N`: the Potency result is “inactive”. Next, `COc1cccc(-c2nnc(SCC(=O)N3CCC(C)CC3)o2)c1`: “inactive”; `O=C(O)c1cccc(N=NN2CCCCCC2)c1`: 0.631 µM (active). Regarding `CC(=O)Nc1cc2ccc(OC(C)=O)cc2oc1=O`, the Potency entry is “inactive”.

In the case of `Cc1cc2n(n1)C(c1cc(C(C)(C)C)c(O)cc1O)Nc1ccccc1-2` (stereo not drawn), the Potency result is “inactive”. Next, `Cc1cccc(OCC(O)Cn2c(=N)n(CCN3CCOCC3)c3ccccc32)c1` (stereo not drawn): “inactive”; `O=C(CSc1nnc2ccccn12)c1ccccc1`: 12.6 µM (active). As to `CC(C)C(=O)OCC(=O)Nc1ccc2c(c1)CCC2`, the Potency result is “inactive”. In the case of `COc1ccc(-c2nc(-c3ccccc3)no2)c(OC)c1`, the Potency was 0.447 µM (active).

Take `O=C(/C=C\c1cn(-c2ccccc2)nc1-c1cccs1)N1CCOCC1`: the Potency entry is “inactive”.

In the case of `OCCNc1nc2ccccc2[nH]1`, the Potency result is “inactive”. For the compound `O=C(c1ccc(Cl)cc1)n1nc(-c2cccnc2)nc1NCc1ccc(F)cc1`, the Potency entry is “inactive”. Consider `Cc1ccc(CN(C(=O)COc2ccc(Cl)cc2C)C2CCS(=O)(=O)C2)o1` (stereo not drawn), for which the Potency entry was “inactive”. Next, `CC(C)CNC(=O)C(=O)Nc1ccc(N(C)C)cc1`: 11.2 µM (active). To `Cc1nn(-c2ccccc2)c2c1C(c1cccc([N+](=O)[O-])c1)N(c1ccccc1)C(=O)N2` (stereo not drawn) belongs “inactive”; to `CCOC(=O)c1c(NC(C)=O)c2c3c(sc2n1Cc1c(C)cc(C)cc1C)CCCC3`, “inactive”; to `Cc1ccc(-c2noc(CC(c3ccccc3)c3ccccc3)n2)cc1`, “inactive”. To `O=C(Nc1ccc(Cl)cn1)c1ccc2c(c1)OCCO2` belongs 2.51 µM (active).

As for `COc1ccc(OC)c(-c2csc(-c3c(N)c(C(=O)c4ccccc4)n4ccccc34)n2)c1`, the Potency entry is “inactive”.

As for `COc1ccc(NC(=O)C2CCN(c3ccc(Sc4ccc(C)cc4)nn3)CC2)c(OC)c1`, the Potency entry was “inactive”. Take `COc1cccc(OCCOc2cccc(/C=N/n3cnnc3)c2)c1`: the Potency was 8.91 µM (active). Next, `Cc1oc(C)c2c(=O)cc(-c3ccc4c(c3)OCO4)cc(OC(=O)c3ccc(Cl)cc3)c12`: “inactive”; `COC(=O)C1=C(c2ccccc2)c2ccccc2S(=O)(=O)N1CC(=O)Nc1ccccc1C(F)(F)F`: “inactive”. Next, `C/C(=N/NC(=O)c1ccc(NC(=O)c2ccc(F)cc2)cc1)c1ccccc1`: “inactive”; `NS(=O)(=O)c1cc(C(=O)NCCOc2ccccc2)c(Cl)cc1Cl`: “inactive”. For the compound `COc1ccc(CCNC(=O)c2cn(C)c3ccc(S(=O)(=O)N(C)C4CCCCC4)cc3c2=O)cc1OC`, the Potency result was “inactive”. To `C/C(=N/NC(=O)CCc1ccccc1)c1ccco1` belongs “inactive”; to `N#Cc1c(NC(=O)C2CCCO2)sc2c1CCCCC2` (stereo not drawn), 6.31 µM (active). `COc1ccc(CNC(=O)CC2Oc3ccc(C)cc3NC2=O)cc1` (stereo not drawn): the Potency result is “inactive”. To `O=C(c1cc(-c2cccs2)on1)N1CCCCC1` belongs 14.1 µM (active); to `Cc1c(C(N)=O)sc2ncn(CCOc3ccccc3)c(=O)c12`, “inactive”; to `Cc1cc(-n2nc(C)cc2C)n2nc(C)c(-c3ccccc3)c2n1`, “inactive”. To `CC(=O)c1sc(N/N=C\c2ccc(C)cc2)nc1C` belongs 10 µM (active); to `Cc1ccc(C(=O)NNC(=O)c2cccs2)cc1`, “inactive”; to `CCOc1ccc(S(=O)(=O)c2cn(Cc3ccccc3)c3ccc(OCC)cc3c2=O)cc1`, “inactive”. As for `Cc1ccc(CNC(=O)CCNS(=O)(=O)c2ccc3c(c2)oc(=O)n3C)cc1`, the Potency entry was “inactive”. Next, `COc1cccc(CNC(=O)Cn2ncn3c(cc4ccccc43)c2=O)c1`: “inactive”; `Cc1ccccc1Nc1nnc(SCC(=O)c2cc3ccccc3o2)s1`: “inactive”.

As to `COc1cccc(C(=O)N(Cc2cccc(Cl)c2)Cc2ccco2)c1`, the Potency entry is “inactive”. To `COc1ccc(CCNC(=O)c2cc(=O)c3c(C)cc(C)cc3o2)cc1OC` belongs “inactive”; to `O=C(Cn1nc(C(F)(F)F)c2c1CCC2)NCc1ccc(F)cc1`, “inactive”.
